According to PubChem BioAssay:
Where “and” joins values, the source holds several entries; their conditions need not be identical. Equal values may be shown once. Calls of active or inactive are those of the source. Rule as the data show it, unless noted: active = inhibition above about 80%; inactive = the rest.

What was measured:
[1] = sensitizers of A549 cells to miR-34 induction, primary screen, imaging, A549 dox-inducible miR-34, nuclei and caspase counts (AID 1347080;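 active = compounds whose cell count with miR-34 switched on is under 0.7 times the count with it off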); conditions: A549 miR-34 inducible, Hoechst nuclei count, 48 h
[2] = survival rescue of mitochondrial mutant cells in low glucose, primary screen, MELAS cybrids, Rieske KO mouse fibroblasts, CellTiter-Glo (AID 1508586;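 active = mean z-score across replicates of 1.96 or higher in either the MELAS or the Rieske mutant cell line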;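 also: z relative to plate mean and SD of compound and empty wells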)
[3] = target: NAD(+) hydrolase SARM1 (Homo sapiens) (UniProt Q6SZW1); test: SARM1 TIR NADase inhibitors, cell lysate, NAD-Glo luminescence (AID 1508614;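 active = compound whose remaining NAD level is above about 45 nM, limit read from the data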;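 also: higher remaining NAD means stronger inhibition of SARM1 NADase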); conditions: SAM-TIR HEK293T lysate NADase, at 1 µM, stronger effect = higher value
[4] = viability rescue of complex I mutant cybrids, primary screen, cell-based, galactose medium, ATP luminescence (AID 1645843;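 active = z-score of at least 1.8 in each of two replicates, scored against plate mean and spread of sample wells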;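 also: positive z means more ATP and so rescue of galactose-driven cybrid death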); conditions: complex I mutant cybrid cells, 72 h, stronger effect = higher value
[5] = LFS_MB_P medulloblastoma growth inhibition, cell-based, chromothripsis tumors, cisplatin or BGB combos (AID 1671449); conditions: LFS_MB_P medulloblastoma cells;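 also: cells exposed for 96 hours; 0% = vehicle DMSO and 100% = killing by high DMSO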
[6] = HDN33 neuroblastoma growth inhibition, cell-based, chromothripsis tumors, cisplatin or BGB combos (AID 1671450); conditions: HDN33 neuroblastoma cells, stronger effect = higher value;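 also: cells exposed to compound for four days; 0% = vehicle DMSO and 100% = cell killing by high DMSO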
[7] = ICB984 medulloblastoma cell growth inhibition, synergistic combos for chromothripsis tumors, cisplatin or BGB combos (AID 1671451; call rule not given here;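 also: cells exposed for 96 hours before readout; 0% = vehicle DMSO and 100% = killing by high DMSO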); conditions: ICB984 medulloblastoma cells, drug combinations, stronger effect = higher value
[8] = LFS_MB_1R medulloblastoma cell growth inhibition, synergistic combos for chromothripsis tumors, cisplatin or BGB combos (AID 1671452); conditions: LFS_MB_1R medulloblastoma cells, stronger effect = higher value;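 also: cells exposed for 96 hours before readout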
[9] = HTB85 osteosarcoma cell growth inhibition, synergistic combos for chromothripsis tumors, BGB or cisplatin IC20 combos (AID 1671453); conditions: HTB85 osteosarcoma cells, drug combinations, stronger effect = higher value;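 also: cells exposed for 96 hours before readout; 0% = vehicle DMSO and 100% = high DMSO killing control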
[10] = CRL2098 osteosarcoma cell growth inhibition, synergistic combos for chromothripsis tumors, BGB or cisplatin IC20 combos (AID 1671454); conditions: CRL2098 osteosarcoma cells, drug combinations, stronger effect = higher value;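 also: cells exposed for 96 h before readout; 0% = vehicle DMSO and 100% = killing by high DMSO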
[11] = HD-MB03 medulloblastoma cell growth inhibition, synergistic combos for chromothripsis tumors, BGB or cisplatin IC20 combos (AID 1671455; in the data active = inhibition above about 83%;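 also: 0% = vehicle DMSO and 100% = high DMSO as cytotoxic control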); conditions: HD-MB03 medulloblastoma cells, stronger effect = higher value
[12] = target: Mitogen-activated protein kinase 7 (Homo sapiens) (UniProt Q13164); test: ERK5 transactivation activators in reporter cells, primary screen, cell-based, HTS (AID 1508626;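 active = luciferase signal above three times the same-plate solvent-only control wells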;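 also: luciferase driven by Gal4-ERK5 fusion binding five Gal4 sites before minimal TATA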); conditions: HeLa Gal4-ERK5 transactivation, 18 h, at 5 µM, stronger effect = higher value
[13] = stronger effect = lower value, cell number ratio, induced over uninduced
[14] = measured here: relative caspase fold change +Dox/-Dox
[15] = measured here: total cells with miR-34 induction, stronger effect = lower value
[16] = measured here: total cells without miR-34 induction
[17] = MELAS cybrid survival, CellTiter-Glo 48 h, stronger effect = higher value
[18] = Rieske KO mouse fibroblast survival, CellTiter-Glo 72 h
[19] = at 0.5 µM, stronger effect = higher value
[20] = measured here: combination with BGB IC20, at 0.005 µM
[21] = measured here: combination with BGB IC40, at 0.005 µM
[22] = measured here: combination with BGB IC40, at 0.05 µM
[23] = measured here: combination with cisplatin, at 0.5 µM, stronger effect = higher value
[24] = measured here: combination with cisplatin, at 5 µM, stronger effect = higher value
[25] = measured here: with BGB IC20 combination, at 0.5 µM
[26] = measured here: with cisplatin IC20 combination, at 0.5 µM
[27] = measured here: 5 uM single agent, at 5 µM
[28] = measured here: combination with cisplatin, at 0.5 µM
[29] = measured here: combination with cisplatin, at 5 µM
[30] = measured here: with BGB IC20, at 0.5 µM
[31] = measured here: with BGB IC20, at 5 µM
[32] = measured here: with cisplatin IC20, at 0.5 µM
[33] = measured here: with cisplatin IC20, at 5 µM
[34] = measured here: combination with BGB at IC20, at 0.5 µM
[35] = measured here: combination with cisplatin at IC20, at 0.5 µM
[36] = measured here: combo with BGB at IC20, at 0.5 µM
[37] = measured here: combo with cisplatin at IC20, at 0.5 µM

NAD(+) hydrolase SARM1 (Homo sapiens), sequence (Q6SZW1 whole entry, looked up): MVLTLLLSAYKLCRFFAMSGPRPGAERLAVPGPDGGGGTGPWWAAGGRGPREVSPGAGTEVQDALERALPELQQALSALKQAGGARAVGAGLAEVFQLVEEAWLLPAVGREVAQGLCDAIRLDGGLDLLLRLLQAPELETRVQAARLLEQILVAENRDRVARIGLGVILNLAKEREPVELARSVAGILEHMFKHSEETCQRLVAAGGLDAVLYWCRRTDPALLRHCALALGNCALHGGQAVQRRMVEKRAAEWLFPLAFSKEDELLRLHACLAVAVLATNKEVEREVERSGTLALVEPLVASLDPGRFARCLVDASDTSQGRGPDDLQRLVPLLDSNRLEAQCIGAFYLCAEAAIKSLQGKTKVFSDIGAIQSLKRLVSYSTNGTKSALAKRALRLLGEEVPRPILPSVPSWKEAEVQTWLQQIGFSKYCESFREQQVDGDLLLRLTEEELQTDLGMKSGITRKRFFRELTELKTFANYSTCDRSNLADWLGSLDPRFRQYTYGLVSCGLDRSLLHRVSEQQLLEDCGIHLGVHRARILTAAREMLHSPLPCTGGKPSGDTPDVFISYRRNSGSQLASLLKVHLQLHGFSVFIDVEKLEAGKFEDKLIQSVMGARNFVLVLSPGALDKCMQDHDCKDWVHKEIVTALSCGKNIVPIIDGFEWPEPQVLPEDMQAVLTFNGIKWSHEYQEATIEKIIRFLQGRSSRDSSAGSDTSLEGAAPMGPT
Mitogen-activated protein kinase 7 (Homo sapiens), sequence (Q13164 whole entry, looked up, the tested form may be a part): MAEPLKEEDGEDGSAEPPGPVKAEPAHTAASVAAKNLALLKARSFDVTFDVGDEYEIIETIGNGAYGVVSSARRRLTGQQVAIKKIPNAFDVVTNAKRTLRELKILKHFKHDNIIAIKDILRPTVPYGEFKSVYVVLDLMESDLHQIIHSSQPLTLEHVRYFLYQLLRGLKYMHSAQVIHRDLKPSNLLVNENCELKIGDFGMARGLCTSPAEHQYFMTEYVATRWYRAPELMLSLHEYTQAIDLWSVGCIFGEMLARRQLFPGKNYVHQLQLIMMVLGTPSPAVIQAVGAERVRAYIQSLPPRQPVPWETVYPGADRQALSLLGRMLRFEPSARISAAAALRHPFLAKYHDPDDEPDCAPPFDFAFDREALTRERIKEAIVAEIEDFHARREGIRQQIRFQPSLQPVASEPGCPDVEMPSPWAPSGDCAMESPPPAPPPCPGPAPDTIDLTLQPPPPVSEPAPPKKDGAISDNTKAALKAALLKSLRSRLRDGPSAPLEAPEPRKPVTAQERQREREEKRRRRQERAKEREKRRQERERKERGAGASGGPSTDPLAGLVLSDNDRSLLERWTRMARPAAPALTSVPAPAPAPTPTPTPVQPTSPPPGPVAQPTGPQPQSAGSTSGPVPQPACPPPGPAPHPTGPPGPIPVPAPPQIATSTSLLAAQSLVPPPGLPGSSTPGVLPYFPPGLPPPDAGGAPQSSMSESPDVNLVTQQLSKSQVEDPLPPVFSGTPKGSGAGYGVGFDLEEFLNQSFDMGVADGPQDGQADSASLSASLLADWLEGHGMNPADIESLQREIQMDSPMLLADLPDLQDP

Nc1nc2c(ncn2CCC(CO)CO)c(=O)[nH]1
fold change [1, 13]: 0.945 (inactive) and 0.956 (inactive) and 0.874 (inactive)
fold change [1, 14]: 1.67 and 0.466 and 0.841
cell count [1, 15]: 10200 and 9130 and 9970
cell count [1, 16]: 10800 and 9540 and 11400
z-score [2, 17]: -0.249 (inactive) and -1.06 (inactive) and -0.78 (inactive)
z-score [2, 18]: -0.179 and 0.138 and 0.0729
remaining NAD [3]: 10 nM (inactive)
z-score [4]: 0.83 (inactive) and 0.595 (inactive)
inhibition [5, 19]: -31.4% (inactive) and 10.2% (inactive)
inhibition [5, 20]: 18% and -5.86%
inhibition [5, 21]: -15.5% and -23.1%
inhibition [5, 22]: -8% and -22.9%
inhibition [5, 23]: -43% and 6.39%
inhibition [5, 24]: -0.859% and -46.3%
inhibition ([6]; BGB combo, at 5 µM): -37% and 3.74%
inhibition ([6]; at 0.5 µM): -21.5% (inactive) and -13.7% (inactive)
inhibition ([6]; cisplatin combo, at 5 µM): -35.4% and 5.76%
inhibition [6, 25]: -20.3% and -5.75%
inhibition [6, 26]: -28.1% and -7.91%
inhibition ([6]; single agent, at 5 µM): -23.7% and -10.4%
inhibition ([7]; BGB IC20 combo, at 0.005 µM): 6.03% and -7.22%
inhibition ([7]; BGB IC40 combo, at 0.005 µM): -30.8% and -8.59%
inhibition ([7]; BGB IC40 combo, at 0.05 µM): -28.9% and 4.12%
inhibition ([7]; at 0.5 µM): -31.2% (inactive) and -13.2% (inactive)
inhibition ([7]; cisplatin combo, at 0.05 µM): -34.1% and 1.44%
inhibition ([7]; cisplatin combo, at 0.5 µM): -50.7% and 4.42%
inhibition ([7]; cisplatin combo, at 5 µM): -20.3% and -61.9%
inhibition [7, 27]: 6.97% and -17.4%
inhibition ([8]; at 0.5 µM): -19.7% (inactive) and -18.4% (inactive)
inhibition [8, 22]: -23.5% and -18.9%
inhibition [8, 28]: -56.8% and -22.6%
inhibition [8, 29]: -7.78% and -27.3%
inhibition ([9]; at 0.5 µM): -21.5% (inactive) and -5.99% (inactive)
inhibition [9, 30]: -16.4% and -34.5%
inhibition [9, 31]: -7.68% and -31%
inhibition [9, 32]: -24.9% and -1.09%
inhibition [9, 33]: -9.05% and -28%
inhibition ([9]; single agent, at 5 µM): -16.3% and 0.079%
inhibition ([10]; at 0.5 µM): -37% (inactive) and -44.9% (inactive)
inhibition [10, 34]: -37.8% and -1.8%
inhibition [10, 35]: -13.5% and -79.6%
inhibition ([11]; at 0.5 µM): -6.81% (inactive) and 1.52% (inactive)
inhibition [11, 36]: -13.9% and 7.53%
inhibition [11, 37]: -2.89% and -3%

CC1CCc2cc(F)cc3c(=O)c(C(=O)O)cn1c23 (stereo not drawn)
fold change [1, 13]: 0.911 (inactive) and 0.884 (inactive) and 0.854 (inactive)
fold change [1, 14]: 1.2 and 1.04 and 2.46
cell count [1, 15]: 8860 and 8230 and 11600
cell count [1, 16]: 9730 and 9310 and 13600
z-score [2, 17]: -0.14 (inactive) and 1.18 (inactive)
z-score [2, 18]: -0.162 and -0.0831
remaining NAD [3]: 10 nM (inactive)
luciferase signal [12]: 60 AU (inactive)
inhibition [5, 19]: 39.2% (inactive) and -31.9% (inactive)
inhibition [5, 20]: -29.5% and 27.9%
inhibition [5, 21]: -17.3% and 13.7%
inhibition [5, 22]: -16.4% and 38.8%
inhibition [5, 23]: 98.2% and -27%
inhibition [5, 24]: -36.8% and -23.2%
inhibition ([6]; BGB combo, at 5 µM): -3.97% and 10%
inhibition ([6]; at 0.5 µM): 3.55% (inactive) and 8.84% (inactive)
inhibition ([6]; cisplatin combo, at 5 µM): 2.48% and 8.76%
inhibition [6, 25]: 18.5% and 19.1%
inhibition [6, 26]: -0.119% and -5.91%
inhibition ([6]; single agent, at 5 µM): 0.699% and -7.13%
inhibition ([7]; BGB IC20 combo, at 0.005 µM): -7.37% and -18.9%
inhibition ([7]; BGB IC40 combo, at 0.005 µM): -12.9% and -43.9%
inhibition ([7]; BGB IC40 combo, at 0.05 µM): -20% and -12.5%
inhibition ([7]; at 0.5 µM): -19.2% (inactive) and -16.4% (inactive)
inhibition ([7]; cisplatin combo, at 0.05 µM): -20% and -16.9%
inhibition ([7]; cisplatin combo, at 0.5 µM): -31% and -15.5%
inhibition ([7]; cisplatin combo, at 5 µM): -18.9% and -31.7%
inhibition [7, 27]: -15.3% and -14.5%
inhibition ([8]; at 0.5 µM): -3.56% (inactive) and 7.41% (inactive)
inhibition [8, 22]: -7.45% and -3.94%
inhibition [8, 28]: 23.1% and 16.6%
inhibition [8, 29]: 7.04% and -25.3%
inhibition ([9]; at 0.5 µM): -21.3% (inactive) and 5.14% (inactive)
inhibition [9, 30]: -53.3% and -0.618%
inhibition [9, 31]: -33.8% and -1.4%
inhibition [9, 32]: -16.2% and -0.916%
inhibition [9, 33]: -23.6% and -6.11%
inhibition ([9]; single agent, at 5 µM): -1.52% and 15.2%
inhibition ([10]; at 0.5 µM): -7.35% (inactive) and -5.05% (inactive)
inhibition [10, 34]: 15.7% and -0.776%
inhibition [10, 35]: -17.1% and 17.1%
inhibition ([11]; at 0.5 µM): -4.42% (inactive) and 1.31% (inactive)
inhibition [11, 36]: -11.9% and -3.2%
inhibition [11, 37]: 7.79% and 0.674%
